Compound activity deposited in PubChem BioAssay by National Center for Advancing Translational Sciences (NCATS).
VDR inhibitor: vitamin D3 receptor (human) inhibition. P11473. VDR-SRC2-3 peptide fluorescence polarization, 2 h. Potency, µM, most hits filed as inhibitors. actives 0.93% (n = 400,000). AID 504847
Target sequence (P11473 whole entry, looked up): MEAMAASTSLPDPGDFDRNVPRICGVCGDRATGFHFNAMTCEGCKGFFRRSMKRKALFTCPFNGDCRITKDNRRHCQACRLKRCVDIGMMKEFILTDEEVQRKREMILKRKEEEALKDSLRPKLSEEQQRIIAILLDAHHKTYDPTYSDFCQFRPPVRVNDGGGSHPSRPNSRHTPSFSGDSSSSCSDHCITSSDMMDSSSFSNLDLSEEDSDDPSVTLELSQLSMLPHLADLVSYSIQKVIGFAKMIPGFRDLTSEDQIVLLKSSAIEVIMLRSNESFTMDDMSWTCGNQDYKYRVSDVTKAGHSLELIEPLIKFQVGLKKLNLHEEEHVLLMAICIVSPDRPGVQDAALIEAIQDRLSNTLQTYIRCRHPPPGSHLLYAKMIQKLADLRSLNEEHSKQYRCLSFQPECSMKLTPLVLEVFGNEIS
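Fluorescence polarization assay of small-molecule disruption of VDR binding to coregulator peptide SRC2-3. Compounds and controls pin-transferred, then read after 2 h incubation at ambient room temperature.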
12-LOX inh: inhibitors of human 12S-lipoxygenase ALOX12; Potency, µM (highest dose often 108 µM), hits mostly inhibitors; AID 1671190; actives 1.1% (n = 580,000); P18054; purified 12hLO, xylenol orange hydroperoxide absorbance
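Purified human 12hLO at 150 nM in 25 mM Hepes, 0.01% Triton X-100, pH 7.0, preincubated 15 min at room temperature with compound. Reaction started with 40 uM arachidonic acid, 30 min at room temperature. Hydroperoxide measured by Fe-xylenol orange, 573/405 nm absorbance ratio.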
G9a inh: inhibitors of human histone lysine methyltransferase G9a | actives 8.8% (n = 350,000) | G9a H3K9 monomethylation, AlphaScreen, 2 h | Q96KQ7 | Potency, µM (doses to about 102 µM), hits mostly inhibitors; further: nearly all actives have a fitted effect of over 75% in size
Target sequence (Q96KQ7 913-1193 limits assumed): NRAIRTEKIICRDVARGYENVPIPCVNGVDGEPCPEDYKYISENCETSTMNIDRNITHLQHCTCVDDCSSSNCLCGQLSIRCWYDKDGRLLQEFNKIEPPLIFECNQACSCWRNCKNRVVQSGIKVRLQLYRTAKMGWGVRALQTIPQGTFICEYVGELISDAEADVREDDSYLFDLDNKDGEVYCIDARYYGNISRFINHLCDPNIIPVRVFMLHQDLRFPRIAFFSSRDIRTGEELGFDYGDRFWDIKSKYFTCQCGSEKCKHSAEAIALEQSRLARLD
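G9a (20 nM) preincubated 15 min RT with compounds, then 500 nM biotinylated H3K9 peptide and 20 uM SAM added; 2 h RT reaction. Monomethyl-H3K9 product detected by AlphaScreen with anti-H3K9me1 antibody, streptavidin donor and anti-rabbit IgG acceptor beads.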
Glioma ERSR ind: ER stress response induction in glioma; U87-MG GRP78 promoter luciferase reporter, 16 h; Potency, µM, actives largely listed as activators; actives 0.02% (n = 420,000); further: series mostly up to about 76 µM; nearly all actives have a fitted effect of over 35% in size
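Stably transfected U87-MG human glioma cells carrying a GRP78-based luminescent sensor were seeded at 1000 cells/well, pin-dosed with compounds and incubated 16 h. Luciferase reagent was then added, and end-point luminescence was read after 10 min at room temperature.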
Sfp PPTase inh: inhibitors of Bacillus subtilis Sfp phosphopantetheinyl transferase | Q9F4F7 | Biochemical Sfp PPTase activity, qHTS | Potency, µM, actives largely listed as inhibitors | actives 3.5% (n = 310,000) | AID 1490;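 further: the enzyme is Sfp with the accession as filed and its product quenches rhodamine fluorescence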
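Compounds were incubated with enzyme (final 15 nM) for 15 min at room temperature before substrate addition started the reaction. Fluorescence at 525 nm excitation, 598 nm emission was recorded immediately and after 30 minutes.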
Numbers stand for hits; 0 = inactive; ? = inconclusive; - = no result given; [ ] = remark or other dose. Only a selection was taken, and hits are over-represented in it overall. The call rests on the fitted dose curve; in most records, active means well fitted curve in the direction sought with a large enough effect; inconclusive means small, poorly fitted or top-dose-only effect, or another doubt; inactive means no such curve, though single readings can be large; an effect the other way counts as inactive or inconclusive.

SMILES | VDR inhibitor | 12-LOX inh | G9a inh | Glioma ERSR ind | Sfp PPTase inh
S=C(Nc1cccc2ccccc12)N[C@H]1CO[C@H]2[C@@H]1OC[C@H]2OCc1ccccc1 | - | 63µM | - | - | -
O=C(NC1CCC(O)CC1)c1cc(-c2ccco2)nc2ccccc12 (configuration not stated) | 0 | ? | 40µM | 0 | 18µM
Oc1ccc(/C=N/NC(=S)Nc2cccnc2)c(O)c1O | 50µM | ? | 0 | 0 | 3.5µM
CC1C(=O)Nc2ccc(S(=O)(=O)N3CCCCC3)cc2NC1=O (configuration not stated) | 0 | 0 | 0 | 0 | -
CC(=O)Nc1ccc(C(=O)CSc2nnc(Cn3nnc4ccccc43)n2C)cc1 | 0 | 0 | 79µM | 0 | 0
CC(=O)N(CCP(=O)(c1ccccc1)c1ccccc1)Cc1ccco1 | 0 | 0 | 0 | 0 | 0
O=C(CNCCc1ccccc1)Nc1ccc(C(=O)N2CCCCC2)cc1 | 0 | ? | 11.2µM | 0 | 0
O=C(CN1CCN(c2ccccc2O)CC1)Nc1ccc(S(=O)(=O)N2CCCCCC2)cc1 | 0 | 0 | 44.7µM | 0 | -
COc1cccc(C(=O)N2CCC3(CC2)CC(Cc2ccccc2)=NO3)c1 | - | 0 | - | - | -
COc1ccccc1N1CCN(/N=C/c2cc(OC)c(O)c(OC)c2)CC1 | 0 | 0 | 13µM | 0 | 40µM
Cc1ccccc1-c1nnc(-c2ccc(Cl)cc2)o1 | 0 | 0 | 0 | 0 | 0
Cc1c(CC(=O)NCCc2cccc(F)c2)c(=O)oc2cc(O)ccc12 | - | 0 | - | - | -
CCc1nc2c(c(-c3ccc(O)cc3)n1)CN(Cc1cccc3ccccc13)CC2 | - | 0 | - | - | -
COc1ccc(-n2ncc3c(NC(C)C)ncnc32)cc1 | 0 | ? | 0 | 0 | 0
Cc1ccc(/C=N/n2c(COc3ccccc3)n[nH]c2=S)s1 | 0 | ? | 0[0.501 µM] | 0 | 0
CC(c1cc(F)ccc1F)N(C)CCS(=O)(=O)CCC(N)=O (configuration not stated) | - | 0 | - | - | -
CC(=O)N1CCN(c2ccc(NC(=O)COc3c(C)cc(C)cc3Cl)cc2)CC1 | - | 12.6µM | - | - | -
CCOc1c(C)cc2[nH]c(CCC(=O)O)nc2c1C | 0 | 0 | 12.6µM | 0 | 0
N=C1/C(=C\c2ccc(-c3cccc(Cl)c3)o2)C(=O)N=C2SC=C(c3ccccc3)N12 | ? | 35µM | 45µM | 0 | 6.3µM
COc1cc(NC(=O)CSc2nnc(Cn3nnc4ccccc43)n2C)cc(OC)c1 | 0 | 0 | 0 | 0 | 0
COc1ccc(NC(=O)C(CCSC)NC(=O)C2CCC(C)CC2)cc1OC (configuration not stated) | - | 0 | - | - | -
COc1cccc(CN2CCN(c3cccc(C(F)(F)F)c3)CC2)c1OC | 0 | ? | 6.3µM | 0 | ?
Cc1ccc(C=Nc2ccc(C)c(N=Cc3ccc(C)s3)c2)s1 | - | 0 | - | - | -
COc1ccc(CN2C(=O)/C(=C/c3ccncc3)SC2=S)cc1 | 50µM | ? | 28µM | 0 | ?
C=CCNc1nc(-c2ccc(CNC(=O)C(C)(C)C)s2)cs1 | - | 0 | - | - | -
SMILES | VDR inhibitor | 12-LOX inh | G9a inh | Glioma ERSR ind | Sfp PPTase inh
C=CCn1c(CSc2nnc(-c3ccccc3)n2C)n[nH]c1=S | 0 | 0 | - | 0 | ?
Cc1cc(C)cc(OCC(=O)Nc2ccc3[nH]ncc3c2)c1 | - | 0 | - | - | -
COc1ccc(C(C)(C)C)cc1NC(=O)C1C2C=CC(C2)C1C(=O)O (configuration not stated) | 0 | 0 | 50µM | 0 | 0
CSc1nnc2c(n1)OC=Nc1ccccc1-2 | 0 | 0 | 0 | 0 | 0
Cc1ccccc1Oc1nc2c(C)cccn2c(=O)c1/C=C(\C#N)C(=O)NC1CCS(=O)(=O)C1 (configuration not stated) | 40µM | 0 | - | ? | 0
CCN1CCN(c2nc3c(c(=O)[nH]c(=O)n3C)n2Cc2cccc(C)c2)CC1 | - | 0 | - | 0 | -
Cc1ccc(S(=O)(=O)CC(=O)c2cccc(Cl)c2)cc1 | - | 0 | - | - | -
Cc1ccccc1-c1nnc(C2CCN(S(=O)(=O)c3ccc(Cl)cc3)CC2)o1 | 0 | 0 | 7.9µM | 0 | -
O=C(/C=C/c1ccc(O)c(O)c1)O[C@H](Cc1ccc(O)c(O)c1)C(=O)O | - | - | ? | - | 50.1µM
Cc1ccccc1-c1n[nH]c(=S)n1/N=C/C=C/c1ccco1 | 71µM | ? | 2.2µM | 0 | 0
O=C(Cn1c(NCCCO)nc2ccccc21)c1ccc(Cl)cc1Cl | 0 | 0 | 79.4µM | 0 | 0
CCOC(=O)c1cc(-c2ccccc2)n(CCC(=O)N2CCN(c3ccc(OC)cc3)CC2)c1C | 0 | 0 | ? | 0 | 0
CCSc1ccc(-c2ccco2)nn1 | 0 | 0 | 17.8µM | 0 | 14.1µM
Cc1cccc(-n2c(CNC(=O)c3ccc(S(=O)(=O)N4CCCCC4)cc3)n[nH]c2=S)c1 | 0 | ? | 7.1µM | 0 | 0
Cc1c(NC(=S)NC(=O)c2ccccc2)c(=O)n(-c2ccccc2)n1C | 0 | 0 | - | 0 | -
O=CNNC(=S)NCCc1ccccc1 | - | 0 | - | - | -
CCOC(=O)c1c(NC(=O)COc2ccc(Br)cc2)sc(C(C)=O)c1C | 0 | 0 | 14µM | 0 | -
COc1cc(NC(=O)c2cnc(NCc3ccc4c(c3)OCO4)nc2C)cc(OC)c1 | - | 0 | - | - | -
Cc1nn(C)c2sc(C(=O)N3CCN(S(=O)(=O)c4ccc(F)cc4F)CC3)cc12 | - | 0 | - | - | -
O=C(O)CN1C(=O)/C(=C\c2cccc(OCc3ccc(Cl)cc3Cl)c2)SC1=S | ? | 25.1µM | - | 0 | 79.4µM
CC1(C)CC(=O)C2=C(C1)Nc1ccccc1NC2c1cccc(F)c1 (configuration not stated) | 0 | 11µM | - | 0 | 0
COc1ccc(-n2c(Cc3cccn3C)nnc2SCC(=O)Nc2ccc(Cl)cc2)cc1 | 0 | 0 | ? | 0 | 0
CC(=O)N1CCN(C(=O)CCN(c2ccccc2)S(=O)(=O)c2ccc(C)cc2)CC1 | 0 | 0 | 0[0.501 µM] | 0 | -
CC1(C)CC(NC(=S)Nc2ccccc2)CC(C)(CNC(=S)Nc2ccccc2)C1 (configuration not stated) | - | 28.2µM | - | - | -
Cc1ccc(C(=O)OCC(=O)c2cccs2)cc1O | - | 0 | - | - | -
SMILES | VDR inhibitor | 12-LOX inh | G9a inh | Glioma ERSR ind | Sfp PPTase inh
COc1ccc(NCc2ccsc2)cc1 | 0 | 0 | 35.5µM | 0 | 0
CCOc1ccc(NC(=O)/C(C=Nc2ccccc2)=C(\C)O)cc1 | 0 | 0 | 44.7µM | 0 | 0
COc1ccc(C(=O)Nc2cc3c(oc2=O)CCCC3=O)cc1 | 0 | 0 | 50.1µM | 0 | 0
O=C(c1cc(Cl)ccc1F)N1CCCC(Nc2ccc3c(c2)OCCO3)C1 (configuration not stated) | 0 | 0 | 79.4µM | 0 | 0
O=C(NCCc1ccc(Cl)cc1)C12CC3CC(CC(Cl)(C3)C1)C2 | - | 0 | - | - | -
N#C/C(=C/c1ccc(N2CCCCCC2)o1)c1ccc(F)cc1 | ? | - | - | 0 | -
N#Cc1ccc(COC(=O)c2ccccc2NCCO)cc1 | - | 0 | - | - | -
C=CCN(C(=O)Cc1cccs1)c1nc(-c2ccc(S(C)(=O)=O)cc2)cs1 | 0 | 0 | 71µM | 0 | 0
COc1ccc(OCCC(=O)OCC(=O)NCc2ccco2)cc1 | 0 | 0 | 15.8µM | 0 | ?
CCc1cc2cc3c(cc2nc1SCC(=O)N1CCN(C(=O)c2ccco2)CC1)OCO3 | 0 | 0 | 0 | 0 | 0
CC(NC(=O)c1ccc[n+]([O-])c1)c1cccc(C(F)(F)F)c1 (configuration not stated) | - | 0 | - | - | -
COCC(=O)NC[C@H]1O[C@@H](CO)[C@@H](O)[C@H]1N1CCN(c2cccc(C(F)(F)F)c2)CC1 | - | 0 | - | - | -
CCN(CC)CCn1c2ccccc2c2nc3ccccc3nc21 | 0 | ? | - | 0 | 0
Cc1cc(C)c(OCCCNCc2ccccc2)c(Br)c1 | 0 | ? | 13µM | 0 | 0
c1ccc(C(c2ccccc2)N2CCN(Cc3nnnn3C3CCCC3)CC2)cc1 | 0 | 0 | 50µM | 0 | 0
